In the library only some 6% were active in any assay of this set; here they are far more common.
D3 ag: qHTS of D3 Dopamine Receptor Agonist: qHTS | D(3) dopamine receptor (Homo sapiens), P35462 | D3R DiscoveRx beta-arrestin cells, luminescence, 90 min | max activation, % | 410,000 tested, 0.58% active; in the data active = max activation above about 30%; note: 0% is about no effect
Target sequence (P35462 whole entry, looked up): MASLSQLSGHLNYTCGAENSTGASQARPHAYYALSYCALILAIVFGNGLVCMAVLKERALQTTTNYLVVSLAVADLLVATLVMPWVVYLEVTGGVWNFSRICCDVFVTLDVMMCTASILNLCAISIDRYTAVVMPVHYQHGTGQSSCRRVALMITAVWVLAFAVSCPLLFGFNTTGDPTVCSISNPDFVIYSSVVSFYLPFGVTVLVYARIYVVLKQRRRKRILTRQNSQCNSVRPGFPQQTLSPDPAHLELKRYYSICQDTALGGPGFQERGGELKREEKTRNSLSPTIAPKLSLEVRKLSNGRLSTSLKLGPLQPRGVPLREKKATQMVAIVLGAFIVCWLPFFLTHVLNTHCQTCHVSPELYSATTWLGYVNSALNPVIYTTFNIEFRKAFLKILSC
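Cells at 1500/well, incubated overnight, then treated with pinned compounds (dopamine as control) for 90 min at 37 degrees C. DiscoveRx reagent added for 30 - 60 minutes at room temperature; luminescence read.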
D1 PAM: Potentiators of Human D1 Dopamine Receptor: qHTS; HEK293 TREx D1 cells, calcium flux, dopamine EC20 potentiation; potentiation, % at 10 µM; 360,000 tested, 0.036% active; in the data active = potentiation above about 30%; note: 0% is about no effect
DRD3 antagonist: qHTS of D3 Dopamine Receptor Antagonist: qHTS | D3R cells, DiscoveRx beta-arrestin luminescence, antagonist mode; stronger effect = lower value | AID 652054, 2013 | 360,000 tested, 2.5% active | max response, negative = inhibition, % | D(3) dopamine receptor (Homo sapiens), P35462; in the data active = max response below about -50%; inconclusive = no clear call, values can overlap the other calls; note: % is set by controls: 0 for no effect and ±100 for the full control effect
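Cells expressing the human receptor were seeded at 1500 cells/well, incubated overnight at 37 degrees C in 5% CO2, then exposed to library compounds with dopamine controls for 90 minutes at 37 degrees C before luminescent detection.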
D1 agonist: Allosteric Agonists of the Human D1 Dopamine Receptor: qHTS; D(1A) dopamine receptor (Homo sapiens), P21728; HEK293 T-REx D1 cells, calcium flux, agonist mode; activation, % at 2 µM; 360,000 tested, 1% active; AID 504660, 2011; in the data active = activation above about 30%; note: 0% is about no effect
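Agonism was scored from calcium flux recorded over 180 s (1 read/s) after pintool compound addition, following a 10-cycle baseline. Cells were inducible force-coupled HEK293 TREx D1, plated overnight at 30 C and loaded with no-wash calcium dye.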
D1 antag: Antagonist of Human D 1 Dopamine Receptor: qHTS. HEK293 TREx D1 cells, calcium flux, dopamine EC80; stronger effect = lower value. activity change, negative = inhibition, % at 10 µM. 360,000 tested, 3.2% active; in the data active = activity change below about -30%; note: % is set by controls: 0 for no effect and ±100 for the full control effect
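Kinetic fluorescence of a calcium dye serves as the read-out. D1-expressing Hek293 Trex cells, induced overnight at 30 C, are exposed to compound for 180 s before an EC80 dopamine addition, then read 180 s further.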
The depositor's hits bear a star.

For O=C(Nc1ccc(Nc2ccccc2)cc1)c1cc([N+](=O)[O-])ccc1Cl the results were D3 ag -7, D1 PAM -3, DRD3 antagonist -51*, D1 agonist 0 and D1 antag -16.
CC(=O)NC(=O)COC(=O)/C=C/c1c(C)nn(Cc2c(Cl)cccc2Cl)c1Cl was read as D3 ag 2, D1 PAM 1, DRD3 antagonist -56* and D1 agonist -2.
`CCC(C)NC(=O)CSc1nc(-c2ccc(F)cc2)cc(C(F)(F)F)n1` (configuration not stated) gave D3 ag 0, D1 PAM -5, D1 agonist 2 and D1 antag -4.
For Cc1[nH]n(-c2ccccc2)c(=O)c1C(c1ccc(O)c([N+](=O)[O-])c1)c1c(C)[nH]n(-c2ccccc2)c1=O the results were D3 ag -9 and DRD3 antagonist -91*.
`COc1ccc(NC(=O)CN2C(=O)C(C)(C)c3cc(S(=O)(=O)N4CCCCC4)ccc32)cc1Cl` gave D3 ag 10, D1 PAM 7, D1 agonist 5 and D1 antag -2.
For Cc1nn(CC(=O)NCc2ccccc2F)c(C)c1[N+](=O)[O-] the results were D3 ag -9, D1 PAM -2, DRD3 antagonist 0, D1 agonist 2 and D1 antag -12.
`CCS(=O)(=O)N1CCC2(CC1)OC(=O)C(C)=C2C(=O)NCc1ccccc1C` gave D3 ag 0, D1 PAM -1, D1 agonist 1 and D1 antag -54*.
`CCOC(=O)c1[nH]c(C)c(CCC(=O)Nc2ccc(C)cc2Cl)c1C` gave D3 ag -8, D1 PAM -1, D1 agonist 3 and D1 antag 4.
For CC1C(=O)C(C)C(c2ccc(Cl)cc2)NC1c1ccc(Cl)cc1 (configuration not stated) the results were D3 ag -6 and DRD3 antagonist -61*.
Screening COc1ccc(CCC(=O)NC2CC(=O)N(c3ccc(C)c(C)c3)C2)cc1 (configuration not stated) returned D3 ag 4, D1 PAM -2 and D1 agonist -3.
`Cn1c(SCC(=O)N2CC(=O)Nc3ccccc32)nc2ccccc2c1=O` gave D3 ag -6, D1 PAM 3, DRD3 antagonist 12, D1 agonist 1 and D1 antag -4.
`CCOc1ccc(NC(=O)c2cnn(-c3ccc(C)c(Cl)c3)c2C2CCNCC2)cc1` gave D3 ag -1, D1 PAM -4, D1 agonist 1 and D1 antag 16.
`CCC(=O)N(CC)c1nc(-c2cc(OC)ccc2OC)cs1` gave D3 ag 14, D1 PAM -3, DRD3 antagonist 30, D1 agonist 34* and D1 antag 30.
For O=C(NCCN1CCN(Cc2ccccc2)CC1)C1CC(=O)N(C2CCCC2)C1 (configuration not stated) the results were D3 ag -18, D1 PAM -6, DRD3 antagonist -8, D1 agonist 1 and D1 antag 18.
`CCOc1ccc(CCNC(=O)CCc2c(C)nc3cc(-c4ccccc4OC)nn3c2C)cc1` gave D3 ag 22, D1 PAM -2, D1 agonist 3 and D1 antag -4.
Cc1ccc([N+](=O)[O-])cc1/C=N/Nc1nnnn1-c1ccccc1 was read as D3 ag -6, D1 PAM -6, DRD3 antagonist 3, D1 agonist 0 and D1 antag -59*.
Cc1ccc(-c2cccc(C(=O)NCc3ccccc3)n2)c2ccccc12 was read as D3 ag 0, D1 PAM -3, DRD3 antagonist -59*, D1 agonist -3 and D1 antag 0.
`Cc1ccc(C)c(N2CCN(S(=O)(=O)c3ccc(-c4cc(C(F)(F)F)on4)s3)CC2)c1` gave D3 ag -9, D1 PAM -2, D1 agonist 1 and D1 antag -1.
COc1cc(-c2ccno2)ccc1S(=O)(=O)N1CCN(c2cccc(Cl)c2)CC1 was read as D3 ag -10, D1 PAM -3, D1 agonist 3 and D1 antag 6.
O=C(c1cccc(S(=O)(=O)N2CCc3ccccc32)c1)N1CCc2ccccc2C1 was read as D3 ag -6, DRD3 antagonist -11, D1 agonist 11 and D1 antag -82*.
For COc1ccccc1NC(=O)c1sc2nc3c(cc2c1N)CN(Cc1ccccc1)CC3 the results were D3 ag -9, D1 PAM 0, D1 agonist 0 and D1 antag -10.
Cn1cccc1-c1nc2ccccc2n1Cc1ccccc1 was read as D3 ag -1, D1 PAM -5, DRD3 antagonist -54*, D1 agonist 3 and D1 antag -12.
For CCOc1ccc(NC(=O)c2c(C)nn(-c3ccc(F)cc3)c2-n2cccc2)cc1 the results were D3 ag 4, D1 PAM -2, D1 agonist 0 and D1 antag 9.
CC1CCN(CC(O)COc2ccc(-c3ccccc3)cc2)CC1 (configuration not stated) was read as D3 ag -16, D1 PAM -4, DRD3 antagonist -73*, D1 agonist 30 and D1 antag -2.
`CCOc1ccccc1NC(=O)C(OC(=O)C1CC1)c1ccccc1` (configuration not stated) gave D3 ag 12, D1 PAM -2, DRD3 antagonist 27, D1 agonist 30* and D1 antag -18.
CCCCNC(=O)C1=CC(c2ccc3c(c2)OCO3)=NS(=O)(=O)N1C was read as D3 ag 0, D1 PAM 0, D1 agonist 4 and D1 antag -2.
`CCC1CN(C(=O)N2CCC(C(=O)NCCC3=CCCCC3)CC2)c2cc(C)ccc2O1` (configuration not stated) gave D3 ag 2, D1 PAM -3, D1 agonist 1 and D1 antag -31*.
O=C(COc1ccccc1)OCc1cc(=O)n2nc(C3CC3)sc2n1 was read as D3 ag 74*, D1 PAM -7, D1 agonist 3 and D1 antag -4.
Screening Cc1cc2c(cc3c(SCc4ccc(Cl)cc4)nncn32)o1 returned D3 ag 10, D1 PAM -4, D1 agonist 0 and D1 antag -17.
For Clc1ccccc1C(c1ccccc1)(c1ccccc1)n1ccnc1 the results were D3 ag 0, D1 PAM 5, DRD3 antagonist -28, D1 agonist 6 and D1 antag -34*.

High-throughput results as filed in PubChem BioAssay.
